The structures appear in SMILES notation. The whole screen tested about 48,000 compounds, of which about 13,000 (27%) showed an effect of 50% or more. The list shows a part of the results.

This assay concerns Wolbachia pipientis. Description: Anti-Wolbachia Cell-Based Screen. Further details: scale not given: in the data most compounds retested in dose-response had high values. The assay is classed as functional. The settings on record: 5 µM.
Take `Cc1nc(CCCNC(=O)c2coc(CN3CCOCC3)c2)sc1C`: the “Percent Effect” value was -5.742%.
To `CCC(=O)Nc1cccc(OCC(=O)N(C)Cc2nccn2CC)c1` belongs -14.09%; to `O=C(c1cccnc1N1CCN(Cc2ccoc2)CC1)N1CCCCC1`, 11.57%; to `CNC(=O)C1CCN(C(=O)c2ccn(-c3ccc(F)cc3)n2)CC1`, -2.487%.
As for `CC(C)Cc1cc(NC(=O)c2n[nH]c3ccccc23)n(C)n1`, the “Percent Effect” value was determined as 100%.
To `Cn1cccc1C(=O)NCc1cn2c(n1)CN(Cc1cccnc1)CC2.O=C(O)C(F)(F)F.O=C(O)C(F)(F)F` belongs -5.868%; to `Cc1ccc(CN2C[C@H](N(C)Cc3cncnc3)[C@H]3OCCC[C@H]32)o1`, -12.1%.
To `CCOCC(O)CN1CCN(C(=O)c2cccc3[nH]ncc23)CC1` (stereo not drawn) belongs -8.301%.
To `O=c1[nH]nc2n1CCN(S(=O)(=O)c1ccccc1Cl)C2` belongs -39.65%; to `NC(=O)CSc1ccccc1NC(=O)C1CCCC1`, 99.94%; to `COCCN(CCOC)c1ncccc1I`, 19.77%.
As for `Cc1noc(C)c1CN(C)C(=O)c1nc(N2CCCC2)ncc1Cl`, the “Percent Effect” value stood at -6.035%.
Take `Cc1cnn(CC(C)NCc2nc(-c3cccnc3)no2)c1` (stereo not drawn): the “Percent Effect” value is listed as 10.95%.
To `CNC(=O)[C@@H](C1CCCCC1)N1CCC[C@H]1C(=O)NC1CC1` belongs 10.77%.
To `CC(C)(C)C(=O)N1CCCC1c1nccnc1Cl` (stereo not drawn) belongs 155.8%.
To `O=C(Cn1cccnc1=O)NCCc1ccc2c(c1)OCCO2` belongs 1.93%; to `CCC(C)N(Cc1cccnc1)Cc1cc2c(cc1OC)OCO2` (stereo not drawn), 6.738%.
For the molecule `CCCS(=O)(=O)N1CCC2(CC1)COCCN(C(C)=O)C2`, the “Percent Effect” value is listed as -12.8%.
To `CCOCC1CN(Cc2ccsc2)Cc2cnn(C)c21` (stereo not drawn) belongs 100.2%; to `CCC(NC(=O)NCc1nncn1CC)c1ccc(OC)cc1` (stereo not drawn), -10.18%; to `CN(CCOc1cccc(F)c1)Cc1nc2c(cnn2C)c(=O)[nH]1`, 123%.
To `O=C(O)C(F)(F)F.O=C(c1ccco1)N1C[C@@H]2OCCN(c3ncccn3)[C@@H]2C1` belongs 113.8%; to `Cc1cc(C(=O)N2CCO[C@H]3[C@H](OCCN(C)C)CC[C@@H]32)c(C)[nH]1.O=C(O)C(F)(F)F`, 104.2%; to `CC(C)(C)NC(=O)CN1CCCN(Cc2ccc(C#N)cc2)CC1`, 13.98%.
To `Cc1ccc([C@@H]2CN(C(=O)c3cc[nH]c3)C[C@H]2NC(=O)C2CC2)cc1` belongs 18.05%; to `CNc1ccnc(N2C[C@@H](C)[C@](O)(C3CC3)C2)n1`, 0.4082%; to `CCOCC(=O)NCC(CC)(OC)c1ccccc1` (stereo not drawn), 1.259%.
Turning to `CC(=O)N1[C@@H](C(=O)NCC2CC2)C[C@@H]2CN(Cc3nccs3)C[C@@H]21.O=C(O)C(F)(F)F`, the “Percent Effect” value stood at 88.62%.
To `COc1ccnc(CN2CC(=O)N(c3ccc(C)cc3)CC2C)c1OC` (stereo not drawn) belongs -8.096%; to `O=C(NC1CC1)c1nc2c(o1)CN(c1ncccn1)C2`, -9.105%; to `CCc1nnc2n1CCN(C(=O)c1cc3ccc(C)cc3[nH]1)C2`, 95.03%.
To `CCCn1cnnc1CNC1CCCC1` belongs -7.935%; to `O=S(=O)(c1ccc(Cl)cc1)N1CCN(CCCn2ccnc2)CC1`, -9.759%.

The values above are taken from ChEMBL document CHEMBL3988442, “University of Dundee, Small-Polar-MMV Screening Library” (2021).
